What follows are compounds tested against T1, Ephrin type-B receptor 2 (Homo sapiens) (UniProt P29323). Details: at 1 µM.
T1 sequence (whole entry): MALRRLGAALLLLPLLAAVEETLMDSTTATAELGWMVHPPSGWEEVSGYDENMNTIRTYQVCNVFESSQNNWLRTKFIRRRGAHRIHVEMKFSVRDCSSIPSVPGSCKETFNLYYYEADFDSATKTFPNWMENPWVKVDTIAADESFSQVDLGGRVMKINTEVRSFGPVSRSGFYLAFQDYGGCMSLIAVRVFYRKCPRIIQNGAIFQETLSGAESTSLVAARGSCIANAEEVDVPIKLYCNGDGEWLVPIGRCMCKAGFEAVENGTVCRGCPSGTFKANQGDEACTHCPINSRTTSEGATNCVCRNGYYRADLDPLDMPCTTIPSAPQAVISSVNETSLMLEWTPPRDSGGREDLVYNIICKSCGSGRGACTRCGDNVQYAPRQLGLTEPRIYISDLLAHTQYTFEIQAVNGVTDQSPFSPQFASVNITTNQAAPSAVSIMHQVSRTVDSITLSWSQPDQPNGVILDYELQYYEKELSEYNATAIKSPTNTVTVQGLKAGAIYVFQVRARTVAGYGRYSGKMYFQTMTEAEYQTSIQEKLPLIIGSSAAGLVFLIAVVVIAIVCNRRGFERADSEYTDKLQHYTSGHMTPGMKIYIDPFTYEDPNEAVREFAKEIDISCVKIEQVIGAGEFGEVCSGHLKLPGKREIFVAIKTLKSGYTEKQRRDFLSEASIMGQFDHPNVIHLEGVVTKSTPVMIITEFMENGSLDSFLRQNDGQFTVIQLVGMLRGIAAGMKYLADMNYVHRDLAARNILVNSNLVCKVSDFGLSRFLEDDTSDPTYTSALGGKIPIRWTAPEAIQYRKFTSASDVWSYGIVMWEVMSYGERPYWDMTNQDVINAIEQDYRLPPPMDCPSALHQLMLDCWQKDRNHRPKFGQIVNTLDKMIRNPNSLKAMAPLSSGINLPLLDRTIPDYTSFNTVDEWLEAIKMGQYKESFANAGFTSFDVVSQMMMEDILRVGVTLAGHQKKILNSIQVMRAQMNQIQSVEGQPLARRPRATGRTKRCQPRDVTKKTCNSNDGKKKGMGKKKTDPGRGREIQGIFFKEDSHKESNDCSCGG
`CCn1c(-c2nonc2N)nc2ccc(F)cc21` was tested, and the inhibition was 12.6%.
`[O-][S+]1CCN(Cc2ccc(-c3ccc4ncnc(Nc5ccc(OCc6ccccc6)c(Cl)c5)c4c3)o2)CC1` was tested, and the inhibition was 5.17%.
`N#Cc1cccc(Nc2nccc(-c3cnn4ncccc34)n2)c1` gave an inhibition of 46.2%.
In the case of `CS(=O)(=O)CCNCc1nc(-c2ccc3ncnc(Nc4ccc(OCc5cccc(C(F)(F)F)c5)cc4)c3c2)cs1`, the inhibition is reported as 6.37%.
`COC(=O)c1ccc2c(c1)C(=Cc1cc(Br)c(O)c(Br)c1)C(=O)N2` showed an inhibition of 7.02%.
`NS(=O)(=O)c1cccc(-c2cc3ccncc3cc2OCc2ccccc2)c1` was tested, and the inhibition was 9.74%.
With `COc1ccc(-c2nn3ncccc3c2-c2ccnc(Nc3cccc(C(F)(F)F)c3)n2)cc1` the inhibition was 6.69%.
Work on `Cc1cc(O)cc(C)c1/C=C/c1cncc(C(=O)N(C)C)c1` yielded an inhibition of 22.5%.
`COc1cc(/C=N/Nc2ncnc3c2cnn3C(C)C)ccc1O` showed an inhibition of 30.4%.
Work on `CCOc1nccc2c1nc(-c1nonc1N)n2CC` yielded an inhibition of 13.1%.
`Oc1cccc(-c2nc(-c3ccccc3)[nH]c2-c2ccncc2)c1` showed an inhibition of 26.1%.
`Nc1nccc(C#Cc2cncnc2Nc2ccc(OCc3cccc(F)c3)c(Cl)c2)n1` was tested, and the inhibition was 7.89%.
In the case of `Cc1ccc2c(-c3ccnc(Nc4ccc5c(c4)OCCO5)n3)c(-c3ccc(C(F)(F)F)cc3)nn2n1`, the inhibition is reported as 1.37%.
For `Cc1cc(-c2ccccn2)cc(C)c1/C=C/c1cncc(-c2nn[nH]n2)c1`, the inhibition was 12.8%.
`CN(C)CCCn1c(-c2nonc2N)nc2cnccc21` was tested, and the inhibition was 5.68%.
With `Cc1cc(Cl)cc2c1NC(=O)C2=NNc1ccc(S(N)(=O)=O)cc1` the inhibition was 1.31%.
Work on `CN(c1ccc(NC(=O)Nc2ccc(OC(F)(F)F)cc2)cc1)c1ccnc(Nc2cccc(S(N)(=O)=O)c2)n1` yielded an inhibition of 54.8%.
`COc1cc2ncn(-c3cc(OCc4ccccc4S(C)(=O)=O)c(C#N)s3)c2cc1OC` showed an inhibition of 36%.
With `Cc1ccc(O)cc1Nc1ccnc2ccc(S(C)(=O)=O)cc12` the inhibition was 86.3%.
`CN1CCN(C(=O)c2ccc(NC(=O)Nc3ccc(N(C)c4ccnc(Nc5ccc(CS(C)(=O)=O)cc5)n4)cc3)cc2)CC1` was tested, and the inhibition was 34.3%.
`COC(=O)Nc1nc2cc(Oc3ccc(NC(=O)Nc4cccc(Br)c4)cc3)ccc2[nH]1` showed an inhibition of 80.4%.
In the case of `NS(=O)(=O)c1ccc(N/N=C2\C(=O)Nc3ccc(Cl)cc32)cc1`, the inhibition is reported as 6.46%.
Compound `Cc1nc(-c2ccccc2)n2nc(NCCCN3CCOCC3)ncc12` has an inhibition of 7.29%.
Compound `COc1cc(Nc2nccc(-c3cnn4ncccc34)n2)cc(OC)c1` has an inhibition of 40.2%.
`NS(=O)(=O)c1cccc(Nc2cc(-c3ccc(F)cc3)n[nH]2)c1` was tested, and the inhibition was 10.6%.
For `COc1ccc2ncnc(Nc3ccc(OCc4ccccc4)cc3)c2c1`, the inhibition was 6.18%.
`Cc1ccc2c(c1)/C(=N/Nc1ccc(S(N)(=O)=O)cc1)C(=O)N2` gave an inhibition of -1.87%.
Work on `Cc1ccc(C(=O)NC2CC2)cc1-c1ccc2[nH]ncc2c1` yielded an inhibition of -4.6%.
`NS(=O)(=O)c1ccc(NC=C2C(=O)Nc3ccc4ncsc4c32)cc1` was tested, and the inhibition was 26.1%.
For `CCS(=O)(=O)c1ccc(OC)c(Nc2ncc(-c3cccc(OC)c3)o2)c1`, the inhibition was 24.3%.
Compound `c1ccc(Cc2nc3ccc(Nc4ncnc5ccccc45)cc3[nH]2)cc1` has an inhibition of 12.8%.
`NC(=O)c1cccc(Nc2nccc(Nc3cccc(F)c3)n2)c1` gave an inhibition of 18.1%.
`CCCN1CCCC(c2ccc(Nc3nc(Nc4cc(F)ccc4C(N)=O)c4cc[nH]c4n3)c(OC)c2)C1` (stereo not drawn) gave an inhibition of 15.8%.

Reference: ChEMBL document CHEMBL1961873, “Compounds: GSK PKIS; Assays: Nanosyn kinase panel” (2012)
